Results reported in PubChem BioAssay (Tox21).
Records with an inconclusive call do not appear. Where a call stands in place of a potency, no number is given. Calls of active or inactive are those of the source. Unless noted, the call rests on the fitted dose curve; in most records, active means well fitted curve in the direction sought with a large enough effect in the repeat runs; inconclusive means weak or mixed curves; inactive means flat fitted curve, though single readings scatter.

Tests used:
[1] = qHTS assay to test for compound auto fluorescence at 535 nm (green) in HEK293 cells (AID 720680)
[2] = qHTS assay to test for compound auto fluorescence at 460 nm (blue) in HEK293 cell free culture (AID 720681)
Outline: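 Test compounds were pinned into cell-free culture medium (DMEM with 10% FBS) and fluorescence was read directly at Ex/Em 405/460 nm. Signals were expressed as fluorescence equivalents of triamterene, with DMSO vehicle as control.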

[3] = qHTS assay to test for compound auto fluorescence at 535 nm (green) in HEK293 cell free culture (AID 720682)
Outline: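 Fluorescein serves as the green reference fluorophore; each compound's intrinsic emission at 535 nm (excitation 485 nm) is reported as an equivalent amount of that dye, measured in serum-containing DMEM without cells.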

[4] = qHTS assay to test for compound auto fluorescence at 590 nm (red) in HEK293 cell free culture (AID 720683)
Outline: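 Tox21 10K library compounds were pinned into cell-free DMEM with 10% FBS and fluorescence was read at excitation 540 nm. Activity is expressed as Rose Bengal sodium equivalency.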

[5] = qHTS assay to test for compound auto fluorescence at 590 nm (red) in HepG2 cell free culture (AID 720684)
Outline: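 Red fluorescence (540 nm excitation, 590 nm emission) was measured after compound transfer into cell-free MEM supplemented with 10% FBS. Values are equivalencies against Rose Bengal sodium.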

[6] = qHTS assay to test for compound auto fluorescence at 460 nm (blue) in HepG2 cell free culture (AID 720685)
Outline: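 Compound (23 nL) or DMSO pinned into cell-free MEM with 10% FBS; blue fluorescence read at 405/460 nm excitation/emission, expressed as auto-fluorescence equivalency to triamterene.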

[7] = qHTS assay to test for compound auto fluorescence at 535 nm (green) in HepG2 cell free culture (AID 720686)
[8] = qHTS assay to test for compound auto fluorescence at 460 nm (blue) in HepG2 cells (AID 720687)
Outline: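 Cells (2,000/well in MEM with 10% FBS) attached overnight at 37 C, then were exposed to compound or DMSO for 1 hr at 37 C, 5% CO2. Fluorescence read at Ex/Em 405/460 nm, expressed as triamterene-equivalent signal.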

[9] = biological target: Glucocorticoid receptor (Homo sapiens) (UniProt P04150); test: qHTS assay to identify small molecule agonists of the glucocorticoid receptor (GR) signaling pathway (AID 720691; active means well fitted activation curve with a large enough effect in the signal ratio in the repeat runs, not every such curve was filed as active; the % refers to the signal ratio)
Sequence of Glucocorticoid receptor (Homo sapiens) (P04150 whole entry, looked up): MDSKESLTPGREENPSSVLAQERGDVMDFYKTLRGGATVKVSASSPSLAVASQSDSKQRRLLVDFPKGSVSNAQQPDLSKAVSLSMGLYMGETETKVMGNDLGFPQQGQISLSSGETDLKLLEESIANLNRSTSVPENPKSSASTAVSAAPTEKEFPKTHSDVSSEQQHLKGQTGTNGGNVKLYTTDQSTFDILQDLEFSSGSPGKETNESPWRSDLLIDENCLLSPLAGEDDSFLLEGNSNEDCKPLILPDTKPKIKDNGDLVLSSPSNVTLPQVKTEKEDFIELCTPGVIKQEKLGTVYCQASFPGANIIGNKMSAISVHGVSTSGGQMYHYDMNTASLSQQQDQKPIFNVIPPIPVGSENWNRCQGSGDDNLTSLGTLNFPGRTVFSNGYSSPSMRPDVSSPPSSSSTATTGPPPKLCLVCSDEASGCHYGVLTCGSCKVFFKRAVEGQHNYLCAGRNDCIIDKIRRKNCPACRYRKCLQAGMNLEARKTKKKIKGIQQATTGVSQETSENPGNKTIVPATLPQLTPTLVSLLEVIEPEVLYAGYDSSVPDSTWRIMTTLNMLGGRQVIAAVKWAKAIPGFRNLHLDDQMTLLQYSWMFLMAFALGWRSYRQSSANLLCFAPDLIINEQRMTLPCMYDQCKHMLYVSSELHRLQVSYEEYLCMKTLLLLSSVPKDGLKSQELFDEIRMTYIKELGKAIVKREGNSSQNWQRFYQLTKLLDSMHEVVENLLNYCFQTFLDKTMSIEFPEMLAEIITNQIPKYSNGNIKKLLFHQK
Outline: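 Reporter read-out: fluorescence intensity following 2 h room-temperature LiveBLAzer B/G FRET substrate loading. Prior step: GR-bla HeLa cells held 4 h, then treated 18 h at 37 C.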

[10] = biological target: Glucocorticoid receptor (Homo sapiens) (UniProt P04150); test: qHTS assay to identify small molecule antagonists of the glucocorticoid receptor (GR) signaling pathway (AID 720692; active means well fitted inhibition curve with a large enough effect in the signal ratio in the repeat runs, not every such curve was filed as active; the % refers to the signal ratio; further: potency means the concentration at half of the fitted maximal effect)
Outline: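 Dexamethasone (5 nM final) stimulated a stably integrated GRE-beta-lactamase reporter in HeLa cells during 18 h co-incubation with compounds; signal was quantified as fluorescence intensity of B/G FRET substrate after 2 h.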

C=CC(=O)NC(C)(C)CS(=O)(=O)O
outcome [1]: inactive | outcome [2]: inactive | outcome [3]: inactive | outcome [4]: inactive | outcome [5]: inactive | outcome [6]: inactive | outcome [7]: inactive

Nc1ccc(N=Nc2ccccc2)c(N)n1
outcome [1]: inactive | outcome [2]: inactive | outcome [3]: inactive | outcome [4]: inactive | outcome [5]: inactive | outcome [6]: inactive | outcome [7]: inactive | outcome [8]: inactive

Nc1cccc(N)c1
outcome [1]: inactive | outcome [2]: inactive | outcome [3]: inactive | outcome [4]: inactive | outcome [5]: inactive | outcome [6]: inactive

OC[C@@H](O)[C@@H](O)[C@H](O)[C@H](O)CO
outcome [1]: inactive | outcome [2]: inactive | outcome [3]: inactive | outcome [4]: inactive | outcome [5]: inactive | outcome [6]: inactive | outcome [7]: inactive | outcome [8]: inactive

COCCOCCOC
outcome [1]: inactive | outcome [2]: inactive | outcome [3]: inactive | outcome [4]: inactive | outcome [5]: inactive | outcome [6]: inactive | outcome [7]: inactive

CCCCNC(=O)NS(=O)(=O)c1ccc(N)cc1
outcome [1]: inactive | outcome [2]: inactive | outcome [3]: inactive | outcome [4]: inactive | outcome [5]: inactive | outcome [6]: inactive | outcome [7]: inactive | outcome [8]: inactive

CCOCCO
outcome [1]: inactive | outcome [2]: inactive | outcome [3]: inactive | outcome [4]: inactive | outcome [5]: inactive | outcome [6]: inactive | outcome [7]: inactive | outcome [8]: inactive | Potency [9]: inactive | Potency [10]: inactive

C=CCOC(=O)CC(C)C
outcome [1]: inactive | outcome [2]: inactive | outcome [3]: inactive | outcome [4]: inactive | outcome [5]: inactive | outcome [6]: inactive | outcome [7]: inactive | outcome [8]: inactive | Potency [10]: inactive

CC1=C(/C=C/C(C)=C/C=C/C(C)=C/C(=O)O)C(C)(C)CCC1
outcome [1]: inactive | outcome [2]: inactive | outcome [3]: inactive | outcome [4]: inactive | outcome [5]: inactive | outcome [6]: inactive | outcome [7]: inactive | outcome [8]: inactive | Potency [10]: 54900 nM (active)

Cc1c(N(C)C)c(=O)n(-c2ccccc2)n1C
outcome [1]: inactive | outcome [2]: inactive | outcome [3]: inactive | outcome [4]: inactive | outcome [5]: inactive | outcome [6]: inactive | outcome [7]: inactive | Potency [9]: inactive | Potency [10]: inactive

Cc1cccc(C)c1O
outcome [1]: inactive | outcome [2]: inactive | outcome [3]: inactive | outcome [4]: inactive | outcome [5]: inactive | outcome [6]: inactive | outcome [8]: inactive

C[C@]12CC[C@@H]3c4ccc(O)cc4C[C@@H](CCCCCCCCCS(=O)CCCC(F)(F)C(F)(F)F)[C@H]3[C@@H]1CC[C@@H]2O (stereo not given in full)
outcome [1]: inactive | outcome [2]: inactive | outcome [3]: inactive | outcome [4]: inactive | outcome [5]: inactive | outcome [6]: inactive | outcome [7]: inactive | Potency [9]: inactive | Potency [10]: 1230 nM (active)

CCCCOCCOCCOC(C)=O
outcome [1]: inactive | outcome [2]: inactive | outcome [3]: inactive | outcome [4]: inactive | outcome [5]: inactive | outcome [6]: inactive | outcome [7]: inactive | outcome [8]: inactive | Potency [10]: inactive

CN(C)Cc1cc(CN(C)C)c(O)c(CN(C)C)c1
outcome [1]: inactive | outcome [2]: inactive | outcome [3]: inactive | outcome [4]: inactive | outcome [5]: inactive | outcome [6]: inactive | outcome [7]: inactive | Potency [9]: inactive | Potency [10]: inactive

CCCCCCCCOc1ccc(C(=O)c2ccccc2)c(O)c1
outcome [1]: inactive | outcome [2]: inactive | outcome [3]: inactive | outcome [4]: inactive | outcome [5]: inactive | outcome [6]: inactive | outcome [8]: inactive

COC(=O)c1ccc(C=O)cc1
outcome [1]: inactive | outcome [2]: inactive | outcome [3]: inactive | outcome [4]: inactive | outcome [5]: inactive | outcome [6]: inactive | outcome [7]: inactive | Potency [10]: inactive

N[C@@H](Cc1c[nH]c2ccccc12)C(=O)O
outcome [1]: inactive | outcome [2]: inactive | outcome [3]: inactive | outcome [4]: inactive | outcome [5]: inactive | outcome [6]: inactive | outcome [7]: inactive | Potency [10]: inactive

CC(=O)OC/C=C(C)/C=C/C=C(C)/C=C/C1=C(C)CCCC1(C)C
outcome [1]: inactive | outcome [2]: inactive | outcome [3]: inactive | outcome [4]: inactive | outcome [5]: inactive | outcome [6]: inactive | outcome [8]: inactive

COc1ccc(C(=O)c2ccccc2)c(O)c1
outcome [1]: inactive | outcome [2]: inactive | outcome [3]: inactive | outcome [4]: inactive | outcome [5]: inactive | outcome [6]: inactive | outcome [7]: inactive | Potency [10]: inactive

C#C[C@]1(O)CC[C@H]2[C@@H]3CCc4cc(O)ccc4[C@H]3CC[C@@]21C
outcome [1]: inactive | outcome [2]: inactive | outcome [3]: inactive | outcome [4]: inactive | outcome [5]: inactive | outcome [6]: inactive | outcome [7]: inactive | outcome [8]: inactive | Potency [10]: 1540 nM (active)

CCCCOC(=O)CCCCCCCCC(=O)OCCCC
outcome [1]: inactive | outcome [2]: inactive | outcome [3]: inactive | outcome [4]: inactive | outcome [5]: inactive | outcome [6]: inactive | outcome [7]: inactive | outcome [8]: inactive | Potency [10]: inactive

NC(=O)NO
outcome [1]: inactive | outcome [2]: inactive | outcome [3]: inactive | outcome [4]: inactive | outcome [5]: inactive | outcome [6]: inactive | outcome [7]: inactive | outcome [8]: inactive | Potency [10]: inactive
